For some of these results: Results with a measured potency or affinity are listed apart.
What was measured:
Set-up in all cases: scale not given: direction of the effect not stated beside the values
[1] = target: Protein translocase subunit SecA (Escherichia coli (strain K12)) (UniProt P10408); assay: Assay to Identify E. coli SecA ATPase Inhibitors; format: functional; settings: 30 µM
[2] = target: T1, Ubiquitin-activating enzyme e1, putative (Leishmania donovani (strain BPK282A1)) (UniProt E9BSI1); assay: Leishmania donovani Ubiquitin Activating Enzyme (LdE1); format: functional; settings: 30 µM
T1 sequence (whole entry): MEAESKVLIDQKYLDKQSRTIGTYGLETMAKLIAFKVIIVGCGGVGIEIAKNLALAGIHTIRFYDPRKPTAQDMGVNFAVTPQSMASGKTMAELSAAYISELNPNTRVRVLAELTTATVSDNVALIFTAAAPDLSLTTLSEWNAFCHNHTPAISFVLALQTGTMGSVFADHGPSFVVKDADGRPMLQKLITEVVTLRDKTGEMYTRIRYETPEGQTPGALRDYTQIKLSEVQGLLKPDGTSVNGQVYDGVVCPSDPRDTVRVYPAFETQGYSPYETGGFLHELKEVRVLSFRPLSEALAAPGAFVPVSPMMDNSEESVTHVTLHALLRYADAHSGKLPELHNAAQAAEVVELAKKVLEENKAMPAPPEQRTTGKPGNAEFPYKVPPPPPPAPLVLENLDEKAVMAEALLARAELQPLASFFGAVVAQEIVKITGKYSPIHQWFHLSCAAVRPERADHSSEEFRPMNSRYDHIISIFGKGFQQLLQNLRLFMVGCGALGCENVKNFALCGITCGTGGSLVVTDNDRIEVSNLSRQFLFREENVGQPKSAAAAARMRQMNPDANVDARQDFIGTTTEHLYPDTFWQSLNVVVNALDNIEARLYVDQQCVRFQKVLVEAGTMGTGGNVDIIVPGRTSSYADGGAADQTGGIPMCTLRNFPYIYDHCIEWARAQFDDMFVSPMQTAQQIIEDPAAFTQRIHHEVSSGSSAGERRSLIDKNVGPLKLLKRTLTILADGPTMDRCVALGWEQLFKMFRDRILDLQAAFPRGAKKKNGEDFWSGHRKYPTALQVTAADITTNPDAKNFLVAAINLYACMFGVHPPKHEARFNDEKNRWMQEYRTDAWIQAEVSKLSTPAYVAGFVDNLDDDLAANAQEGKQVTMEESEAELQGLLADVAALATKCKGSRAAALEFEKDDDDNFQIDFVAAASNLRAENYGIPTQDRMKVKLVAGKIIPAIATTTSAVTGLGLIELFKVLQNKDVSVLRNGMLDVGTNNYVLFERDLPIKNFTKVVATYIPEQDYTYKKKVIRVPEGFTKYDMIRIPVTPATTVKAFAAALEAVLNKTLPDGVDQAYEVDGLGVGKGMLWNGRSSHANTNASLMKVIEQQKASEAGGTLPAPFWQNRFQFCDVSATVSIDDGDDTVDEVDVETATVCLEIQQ

[3] = target: AMP-activated protein kinase, AMPK (Homo sapiens) (UniProt P54646+O43741+P54619+Q9UGJ0+Q9Y478+Q13131+Q9UGI9); assay: AMP-dependent Kinase enzyme assay. An in vitro enzyme assay that detects ADP turnover that is directly proportional to AMPK activity. This uses naive AMPK that is activated during the assay with MK-8722; format: functional; settings: 30 µM
[4] = target: Sialic acid-binding Ig-like lectin 9 (Homo sapiens) (UniProt Q9Y336); assay: Hs-Siglec9 ALPHAscreen SOP 20170721; settings: 10 µM
Sequence of Sialic acid-binding Ig-like lectin 9 (Homo sapiens) (Q9Y336 whole entry): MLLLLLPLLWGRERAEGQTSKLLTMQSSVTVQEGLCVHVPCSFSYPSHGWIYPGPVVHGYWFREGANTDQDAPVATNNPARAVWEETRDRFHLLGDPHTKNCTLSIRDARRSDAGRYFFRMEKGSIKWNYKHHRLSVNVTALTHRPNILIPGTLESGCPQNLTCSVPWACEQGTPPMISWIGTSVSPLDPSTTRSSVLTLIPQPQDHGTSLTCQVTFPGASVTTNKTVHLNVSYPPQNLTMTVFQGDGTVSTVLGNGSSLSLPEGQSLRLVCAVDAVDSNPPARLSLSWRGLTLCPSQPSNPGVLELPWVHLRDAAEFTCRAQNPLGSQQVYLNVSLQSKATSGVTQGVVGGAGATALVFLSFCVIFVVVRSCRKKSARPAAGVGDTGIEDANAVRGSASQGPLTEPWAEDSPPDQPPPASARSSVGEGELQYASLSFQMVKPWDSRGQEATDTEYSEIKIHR

[5] = tested on: Trypanosoma cruzi; assay: Trypanosoma cruzi phosphomannomutase and mannose-1-phosphate guanylyltransferase assay; format: functional; settings: 10 µM
[6] = target: T2, Arginase-2, mitochondrial (Homo sapiens) (UniProt P78540); assay: in vitro enzyme assay to detect the production of urea directly proportional to the activity of Arginase II; format: functional; settings: 33.3 µM; also: in the data most compounds retested in dose-response had high values
T2 sequence (whole entry): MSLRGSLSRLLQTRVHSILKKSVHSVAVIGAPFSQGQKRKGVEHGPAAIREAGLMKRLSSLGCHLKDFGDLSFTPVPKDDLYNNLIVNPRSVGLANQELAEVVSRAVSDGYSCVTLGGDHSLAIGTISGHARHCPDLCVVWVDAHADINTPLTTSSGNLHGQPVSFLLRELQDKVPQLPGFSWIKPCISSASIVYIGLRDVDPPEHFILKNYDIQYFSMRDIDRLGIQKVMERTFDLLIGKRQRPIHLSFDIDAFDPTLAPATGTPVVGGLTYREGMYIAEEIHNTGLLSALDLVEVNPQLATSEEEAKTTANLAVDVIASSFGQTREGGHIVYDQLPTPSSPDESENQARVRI

[7] = target: T3, Proteasome subunit beta (Trypanosoma cruzi) (UniProt O96673); assay: Trypanosoma cruzi proteasome chymotrypsin-like activity (TcProtChymo) assay.; also: in the data most compounds retested in dose-response had high values; format: functional; settings: 9.37 µM
T3 sequence (whole entry): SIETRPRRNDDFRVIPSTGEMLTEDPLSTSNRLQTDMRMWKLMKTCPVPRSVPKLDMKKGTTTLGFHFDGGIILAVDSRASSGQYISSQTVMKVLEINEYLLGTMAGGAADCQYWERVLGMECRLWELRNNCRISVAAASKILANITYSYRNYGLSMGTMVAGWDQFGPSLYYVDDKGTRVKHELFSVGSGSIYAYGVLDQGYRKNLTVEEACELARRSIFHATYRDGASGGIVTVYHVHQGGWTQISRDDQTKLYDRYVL

[8] = organism: Homo sapiens; assay: To identify inhibition of the IFN signalling (Jak-Stat) pathway via expression of an eGFP reporter gene under the control of an IFN-stimulated response element (ISRE) containing MxA promoter.; format: functional; settings: 30 µM
[9] = target: T4, Tyrosyl-tRNA synthetase, putative (Trypanosoma cruzi (strain CL Brener)) (UniProt Q4DSP6); assay: Trypanosoma cruzi tyrosyl tRNA synthetase (TcYRS) _High Tyrosine SOP; format: functional; settings: 30 µM; also: in the data most compounds retested in dose-response had high values
T4 sequence (whole entry): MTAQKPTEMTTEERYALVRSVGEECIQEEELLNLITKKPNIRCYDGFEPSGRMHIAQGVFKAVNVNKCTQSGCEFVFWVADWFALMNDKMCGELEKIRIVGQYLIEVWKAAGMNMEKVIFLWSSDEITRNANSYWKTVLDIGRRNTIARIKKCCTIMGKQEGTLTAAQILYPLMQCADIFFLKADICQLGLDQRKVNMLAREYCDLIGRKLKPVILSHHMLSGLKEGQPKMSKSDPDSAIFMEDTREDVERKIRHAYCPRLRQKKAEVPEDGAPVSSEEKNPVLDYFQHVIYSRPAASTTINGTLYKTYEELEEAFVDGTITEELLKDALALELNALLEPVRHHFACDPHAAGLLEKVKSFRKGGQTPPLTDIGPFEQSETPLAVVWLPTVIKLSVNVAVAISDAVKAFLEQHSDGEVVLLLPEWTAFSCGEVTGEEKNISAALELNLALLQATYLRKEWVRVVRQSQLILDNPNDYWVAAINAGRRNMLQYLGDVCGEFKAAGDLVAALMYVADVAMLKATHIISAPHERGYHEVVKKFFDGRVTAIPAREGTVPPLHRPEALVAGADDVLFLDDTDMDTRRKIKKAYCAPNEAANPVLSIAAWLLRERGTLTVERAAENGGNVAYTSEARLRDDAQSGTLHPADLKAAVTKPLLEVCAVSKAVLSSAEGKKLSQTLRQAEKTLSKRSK

[10] = target: T4, Tyrosyl-tRNA synthetase, putative (Trypanosoma cruzi (strain CL Brener)); assay: Trypanosoma cruzi tyrosyl tRNA synthetase (TcYRS) SOP; format: functional; settings: 30 µM
[11] = target: Chromo domain-containing protein 1 (Saccharomyces cerevisiae (strain ATCC 204508 / S288c) (Baker's yeast)) (UniProt P32657); assay: ScCHD-1 Enzyme Inhibition Assay; format: functional; settings: 30 µM; also: in the data most compounds retested in dose-response had high values
Sequence of Chromo domain-containing protein 1 (Saccharomyces cerevisiae (strain ATCC 204508 / S288c) (Baker's yeast)) (P32657 whole entry, the tested form may be a part): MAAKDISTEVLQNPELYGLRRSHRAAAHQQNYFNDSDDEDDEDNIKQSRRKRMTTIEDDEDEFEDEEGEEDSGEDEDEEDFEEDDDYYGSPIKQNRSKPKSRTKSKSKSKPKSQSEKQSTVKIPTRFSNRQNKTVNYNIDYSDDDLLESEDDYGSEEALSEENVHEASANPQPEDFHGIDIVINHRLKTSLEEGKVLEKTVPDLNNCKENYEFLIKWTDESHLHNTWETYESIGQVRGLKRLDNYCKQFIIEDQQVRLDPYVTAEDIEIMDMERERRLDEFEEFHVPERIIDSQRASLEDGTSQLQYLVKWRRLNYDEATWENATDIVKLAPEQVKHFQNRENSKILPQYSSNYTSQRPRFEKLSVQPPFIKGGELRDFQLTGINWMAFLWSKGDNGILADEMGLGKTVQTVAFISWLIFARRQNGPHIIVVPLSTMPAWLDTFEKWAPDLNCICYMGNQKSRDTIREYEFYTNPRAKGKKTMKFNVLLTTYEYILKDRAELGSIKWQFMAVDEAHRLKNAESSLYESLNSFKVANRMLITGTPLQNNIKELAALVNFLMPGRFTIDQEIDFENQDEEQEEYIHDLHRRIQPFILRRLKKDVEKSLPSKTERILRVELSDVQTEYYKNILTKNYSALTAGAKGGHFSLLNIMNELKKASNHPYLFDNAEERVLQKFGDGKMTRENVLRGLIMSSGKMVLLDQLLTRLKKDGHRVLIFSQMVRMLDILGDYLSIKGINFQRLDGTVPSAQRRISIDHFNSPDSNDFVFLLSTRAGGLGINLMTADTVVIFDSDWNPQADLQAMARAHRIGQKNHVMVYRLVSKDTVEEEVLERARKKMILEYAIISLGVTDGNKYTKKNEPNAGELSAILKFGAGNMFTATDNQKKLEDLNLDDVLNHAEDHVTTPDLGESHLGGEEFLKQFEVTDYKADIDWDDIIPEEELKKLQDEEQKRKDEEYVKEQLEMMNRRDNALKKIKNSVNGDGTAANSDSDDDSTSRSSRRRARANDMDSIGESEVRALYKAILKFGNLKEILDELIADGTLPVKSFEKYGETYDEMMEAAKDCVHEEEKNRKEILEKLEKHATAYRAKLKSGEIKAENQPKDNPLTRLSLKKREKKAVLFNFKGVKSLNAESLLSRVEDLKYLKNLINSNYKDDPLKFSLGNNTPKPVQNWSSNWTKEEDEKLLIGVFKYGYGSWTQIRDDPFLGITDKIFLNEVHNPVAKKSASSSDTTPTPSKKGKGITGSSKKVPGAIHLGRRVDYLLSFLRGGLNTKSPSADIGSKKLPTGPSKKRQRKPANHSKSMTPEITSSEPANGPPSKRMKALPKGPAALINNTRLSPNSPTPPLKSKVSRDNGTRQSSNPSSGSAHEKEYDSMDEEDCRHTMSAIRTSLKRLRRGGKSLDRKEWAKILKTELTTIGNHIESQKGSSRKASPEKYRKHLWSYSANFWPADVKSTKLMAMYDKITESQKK

Sequence of Protein translocase subunit SecA (Escherichia coli (strain K12)) (P10408 whole entry): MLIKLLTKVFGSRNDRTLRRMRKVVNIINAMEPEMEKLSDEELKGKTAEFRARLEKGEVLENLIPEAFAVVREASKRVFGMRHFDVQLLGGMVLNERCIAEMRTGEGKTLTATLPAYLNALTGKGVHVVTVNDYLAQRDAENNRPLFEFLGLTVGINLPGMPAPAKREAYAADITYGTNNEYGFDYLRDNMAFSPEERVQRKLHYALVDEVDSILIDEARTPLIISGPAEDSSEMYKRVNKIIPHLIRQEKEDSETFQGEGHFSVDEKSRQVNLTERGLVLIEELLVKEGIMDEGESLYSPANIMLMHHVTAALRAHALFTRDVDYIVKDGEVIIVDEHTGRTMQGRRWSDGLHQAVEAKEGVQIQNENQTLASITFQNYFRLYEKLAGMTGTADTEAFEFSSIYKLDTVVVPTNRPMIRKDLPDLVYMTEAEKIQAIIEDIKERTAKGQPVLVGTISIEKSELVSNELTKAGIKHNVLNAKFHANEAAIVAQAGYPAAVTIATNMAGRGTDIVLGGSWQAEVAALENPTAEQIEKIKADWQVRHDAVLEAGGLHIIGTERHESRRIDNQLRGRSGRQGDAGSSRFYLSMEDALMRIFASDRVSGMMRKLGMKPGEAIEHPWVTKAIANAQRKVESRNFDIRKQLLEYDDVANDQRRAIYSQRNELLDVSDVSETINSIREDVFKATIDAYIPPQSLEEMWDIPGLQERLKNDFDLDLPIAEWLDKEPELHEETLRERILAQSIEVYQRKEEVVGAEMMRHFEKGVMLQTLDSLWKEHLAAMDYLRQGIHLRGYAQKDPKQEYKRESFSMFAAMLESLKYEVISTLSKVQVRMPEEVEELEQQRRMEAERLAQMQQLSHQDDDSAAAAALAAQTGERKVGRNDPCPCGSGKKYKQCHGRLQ

| Compound | Percent Effect [1] | Percent Effect [2] | Percent Effect [3] | Percent Effect [4] | Percent Effect [5] | Percent Effect [6] | Percent Effect [7] | Percent Effect [8] | Percent Effect [9] | Percent Effect [10] | Percent Effect [11] |
| --- | --- | --- | --- | --- | --- | --- | --- | --- | --- | --- | --- |
| Cc1ncc(CNC(=O)CCc2cccc(F)c2)c(C2CCCN2C)n1 (stereo unspecified) | -7.92% | 9.46% | -0.703% | 1.74% | 0.988% | -3.94% | 5.15% | 2.42% | 2.15% | 9.09% | -19.1% |
| CCS(=O)(=O)N1CCC[C@]2(C(=O)N(C)C)CN(c3ncccn3)C[C@@H]2C1 | 2.18% | 10.7% | 3.9% | 3.64% | 0.193% | -53.9% | 7.52% | -10.8% | 3.12% | 22.5% | -10.2% |
| COc1ccc(NC(C)=O)c(N2CCN(C(C)=O)CC2)n1 | -3.73% | -2.7% | -14.1% | -3.66% | -3.32% | 0% | 7.35% | -1.36% | 7.92% | 8.54% | 15.3% |
| CC(O)CN1CCN(C(=O)c2ccc(N(C)C)nn2)CC1 (stereo unspecified) | -4.58% | 10.4% | -1.75% | 11.7% | 3.93% | 4.27% | 1.18% | 17.9% | 3.88% | 12.2% | -9.31% |
| Cc1nsc(NC(=O)N2CCC(C(C)(C)O)CC2)n1 | 1.56% | 5.41% | -3.48% | -1.81% | -8.11% | 1.74% | 14.2% | 5.12% | 1.07% | 6.17% | -3.72% |
| COCC1COCCC12CCN(CCc1ccccc1)CC2 (stereo unspecified) | -4.75% | 2.7% | 0.285% | 0.939% | 6.84% | -3.33% | 16.5% | 1.25% | 6.93% | 8.54% | 0.841% |
| Cn1cc(Br)c(=O)c(NS(=O)(=O)c2cc(F)ccc2Cl)c1 | -3.11% | 2.7% | -8.02% | 5.84% | 9.07% | -2.38% | 13.3% | 6.19% | 0.529% | -2.44% | -0.642% |
| CCCNCc1cn(C)nc1-c1cccnc1 | -2.45% | -2.7% | 1.1% | -2.38% | -6.55% | 1.74% | 11.8% | -8% | 0% | 1.24% | 1.57% |
| O=C(COc1coc(CN2CCCCC2)cc1=O)NCc1ccccc1 | -1.81% | 7.89% | 6.63% | 2.03% | -4.38% | -4.73% | 18.5% | -0.295% | 4.25% | 10.4% | -5.41% |
| CN(C)C(=O)N1CCN(Cc2nnc(C(C)(C)C)o2)CC1 | -0.665% | -5.41% | 0.51% | 3.54% | 0% | 1.91% | 1.55% | -1.07% | -1.59% | 0% | -0.0145% |
| CC(C)C(=O)NCCCn1ncc2c(Cl)cccc21 | -4.7% | 10.4% | 1.13% | 17.2% | 5.61% | -8.28% | 4.33% | -1.52% | 5.38% | 11.1% | -3.62% |

Source: ChEMBL document CHEMBL3988442, “University of Dundee, Small-Polar-MMV Screening Library” (2021)
